Screening data from PubChem BioAssay.
HCV inhibitor: qHTS Assay for Inhibitors of Hepatitis C Virus (HCV); 340,000 compounds, 3.4% hits; Potency, µM (titrated, usually from 41.8 µM), usual class: inhibitors; Huh7.5.1 HCVcc-Cre infection, luciferase reporter, 44 h
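Antiviral activity was scored by luciferase reporter output from cells infected with HCVcc-Cre (~0.5 moi) in presence of compound, 44 h infection period, cells seeded 1,000/well 4 h prior.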
VACV mCherry inh: qHTS for Stage-Specific Inhibitors of Vaccinia Orthopoxvirus: mCherry Reporter Primary qHTS. Vaccinia virus mCherry reporter infection, fluorescence. Potency, µM (series often up to 36.5 µM), hits mostly inhibitors. 310,000 compounds, 0.63% hits. AID 720579, 2013; calls by dose curve; tested in A549 cells; also: nearly all actives have a fitted effect of over 35% in size
FMDV antiviral: High Throughput Screening for Foot and Mouth Disease Virus Antivirals | 410,000 compounds, 1.2% hits | FMDV antiviral cell-based qHTS | Potency, µM (series often up to 57.9 µM), hits mostly inhibitors; calls by dose curve; tested in HEK293T cells; also: read-out not given here; nearly all actives have a fitted effect of over 45% in size
VACV Venus inh: qHTS for Stage-Specific Inhibitors of Vaccinia Orthopoxvirus: Venus Reporter Primary qHTS | Potency, µM (highest dose often 36.5 µM), usual class: inhibitors | 330,000 compounds, 0.46% hits | Vaccinia virus Venus reporter expression, fluorescence; calls by dose curve; tested in A549 cells; also: nearly all actives have a fitted effect of over 30% in size
HCMV inh: qHTS Assay for inhibitors of the human cytomegalovirus (HCMV). activity change, negative = inhibition, % at 57.5 µM. HFF cells, HCMV-luciferase reporter, 72 h; hits give low values. 410,000 compounds, 4.5% hits. AID 1259415, 2018; in the data active = activity change below about -60%; inconclusive = no clear call, values can overlap the other calls; inactive = above about -39%
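HFF cells seeded 16 h at 37C, treated with compounds, infected with luciferase-reporter HCMV at MOI 1 PFU/cell; luciferase read at 72 h post infection, normalized to buffer-only and Salinomycin controls.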
Sm TGR inh: qHTS Assay for the Inhibitors of Schistosoma Mansoni Peroxiredoxins | Schistosoma mansoni thioredoxin glutathione reductase (TGR), Q962Y6 | purified TGR, DTNB reduction, TNB absorbance 405 nm | Potency, µM (titrated, usually from 114 µM), most hits filed as inhibitors | 360,000 compounds, 3% hits; also: nearly all actives have a fitted effect of over 60% in size
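TGR 20 nM + NADPH 100 uM (dispensed conc.), cpd preinc 15 min RT; start with NADPH (500 uM addition) then DTNB (15 mM addition). Kinetic TNB absorbance, 405 nm filter. Four-parameter Hill fit across titration.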
Of the large screens only hits and unclear results are named; the others gave an inactive call. A selection: hits, their analogues and other compounds. The true share with any hit is near 9.3%. Unless noted, calls follow the shape of the dose curve; as a rule, active = well fitted curve in the direction sought with a large enough effect; inconclusive = small, poorly fitted or top-dose-only effect, or another doubt; inactive = no such curve, though single readings can be large; an effect the other way counts as inactive or inconclusive.

CCn1c2ccccc2n2c(=O)c(=O)n(CC(=O)N3CCN(c4ccccc4OC)CC3)nc12	none (no result: HCV inhibitor, VACV mCherry inh, FMDV antiviral, VACV Venus inh, HCMV inh)
CCC(=NC)C1=C(O)CC(c2ccccc2)CC1=O (stereo not drawn)	none
CCCN1C2CCCC1CC(NC(=O)c1cc(OC)c(OC)c(OC)c1)C2 (stereo not drawn)	HCMV inh -104
Cn1cc(/C=C(\NC(=O)c2ccccc2Cl)C(=O)N2CCOCC2)c2ccccc21	none (no result: VACV mCherry inh, VACV Venus inh)
CCOc1ccccc1CNS(=O)(=O)c1ccc2[nH]c(=O)ccc2c1	none (no result: HCV inhibitor)
CN(C)/C=C(\C#N)S(=O)(=O)c1ccc(Cl)cc1	HCMV inh inconclusive
O=C(NCCCn1ccnc1)c1cc(S(=O)(=O)N2CCOCC2)ccc1F	none
Cc1[nH]c2ccccc2c1C(=O)CSc1nc2ccccc2c(=O)n1-c1ccccc1F	HCMV inh -89 (no result: HCV inhibitor, VACV mCherry inh, FMDV antiviral, VACV Venus inh, Sm TGR inh)
COc1ccc(NC(=O)CSc2nnnn2C2CC2)cc1S(=O)(=O)N1CCOCC1	HCV inhibitor inconclusive (no result: VACV mCherry inh, VACV Venus inh)
FC(F)Sc1ccc(N=C2NN=C(c3ccc4c(c3)OCCO4)CS2)cc1	HCV inhibitor 10µM (no result: VACV mCherry inh, VACV Venus inh)
CC1CC(C)CN(CC(O)COCc2ccccc2F)C1 (stereo not drawn)	none
O=C(Nc1nccs1)c1ccc(COc2ccccc2Br)o1	HCV inhibitor 11.2µM, VACV Venus inh inconclusive (no result: FMDV antiviral)
CCN(CC)S(=O)(=O)c1ccc(N2CCN(CCOc3ccc(OC)cc3)CC2)nc1	HCV inhibitor inconclusive, VACV mCherry inh inconclusive, HCMV inh -76.8
CN(CCc1ccccc1)C(=O)c1ccc(NC(=O)Cc2ccc(NC(=O)C3CCCN(S(=O)(=O)c4cccc([N+](=O)[O-])c4)C3)cc2)cc1 (stereo not drawn)	HCV inhibitor inconclusive, VACV mCherry inh inconclusive (no result: Sm TGR inh)
CC/C(=N/NC(=O)c1ccc2c(c1)OCO2)c1ccccc1O	HCV inhibitor 3.16µM, HCMV inh -97.9 (no result: VACV mCherry inh, VACV Venus inh, Sm TGR inh)
COc1ccc(C)cc1NC(=O)C1COc2ccccc2C1 (stereo not drawn)	none (no result: HCV inhibitor)
COc1ccc(Nc2ncnc3sc(-c4ccccc4)cc23)cc1OC	HCV inhibitor inconclusive, HCMV inh -62
COC(=O)N/N=C/c1ccccc1OCc1ccccc1	HCMV inh inconclusive
COc1cc2ccccc2cc1C(=O)N1CCN(c2ccccn2)CC1	HCMV inh -62.7
Cc1ccc(C(C(=O)NCC2CCCO2)N(C(=O)c2snc(C(N)=O)c2N)c2ccc(F)cc2)o1 (stereo not drawn)	HCMV inh -75
CC(C)C(=O)NC(c1ccc(N(C)C)cc1)c1ccc2cccnc2c1O (stereo not drawn)	VACV mCherry inh 3.98µM, VACV Venus inh inconclusive (no result: HCV inhibitor, FMDV antiviral, HCMV inh, Sm TGR inh)
CCn1c(SCC(=O)c2cc(C)ccc2C)nc2cc(S(=O)(=O)N3CCOCC3)ccc21	HCV inhibitor inconclusive, HCMV inh -62.8
O=C(C#Cc1ccccc1)Nc1cccc(F)c1	HCV inhibitor inconclusive, VACV mCherry inh 3.55µM, VACV Venus inh inconclusive, HCMV inh -104.2
O=C(Nc1ccc(N2CCCC2)c(Cl)c1)c1ccc([N+](=O)[O-])o1	HCV inhibitor inconclusive, VACV mCherry inh 16µM, VACV Venus inh 14µM, HCMV inh -89, Sm TGR inh inconclusive
Clc1ccc(N=c2ssnc2Cl)cc1	FMDV antiviral inconclusive, Sm TGR inh inconclusive (no result: VACV mCherry inh, VACV Venus inh)
Oc1ccc(-c2csc(Nc3ccccn3)n2)c(O)c1	HCV inhibitor inconclusive (no result: VACV mCherry inh, VACV Venus inh)
COc1ccc(C(CNC(=O)C(C)Oc2ccc(Br)cc2)N2CCCCC2)cc1 (stereo not drawn)	HCV inhibitor inconclusive (no result: VACV mCherry inh, VACV Venus inh)
COC(=O)N1CCC2(CC1)CN(c1ccncc1)C2	none (no result: HCV inhibitor, VACV mCherry inh, VACV Venus inh, HCMV inh, Sm TGR inh)
COc1ccc(NC(=O)c2ccco2)cc1NC(=O)C(C)Oc1ccc(Cl)cc1Cl (stereo not drawn)	FMDV antiviral inconclusive, HCMV inh -80 (no result: HCV inhibitor)
Cc1cccc(C)c1-n1c(SCC(=O)N2CC(=O)Nc3ccccc32)nc2ccccc2c1=O	HCV inhibitor inconclusive, FMDV antiviral inconclusive, HCMV inh inconclusive
CN(C)CCC1(c2ccc(Cl)cc2)Cc2ccccc2C(=O)O1 (stereo not drawn)	none (no result: HCV inhibitor, VACV mCherry inh, VACV Venus inh, HCMV inh, Sm TGR inh)
Cc1ccc(C)c(S(=O)(=O)Nc2ccc(O)c(C(=O)O)c2)c1	none
